# According to the supplement of paper PMC10127200:
# Structures can show the parent of a compound that is named as a salt.
# Tests used:
# Experiment in all cases: Euclidean distance of Cell Painting phenotypic profile (signed KS, 77 features) to DMSO centroid (dimensionless distance); 5 or 10 uM (library dependent); higher = stronger phenotypic change vs DMSO (phenoactivity)
# Details in all cases: 48 h
# 786-O = test system: 786-O
# Summary of the method: (§1)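 Five cancer lines and a healthy fibroblast line received library compounds at 10 or 5 uM (library-dependent, 0.1% DMSO final) for 48 h. Stained cells were imaged confocally at 20X (9 fields/well). Harmony extracted 77 features, each scored as a signed Kolmogorov-Smirnov statistic against same-plate vehicle wells. Profiles were plate-position corrected, correlation-weighted and replicate-averaged at the top dose. Phenoactivity is the Euclidean distance from each profile to the median vehicle profile.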
# A549 = test system: A549
# Summary of the method: as §1
# DU145 = test system: DU145
# Summary of the method: as §1
# FB = test system: FB
# Summary of the method: as §1
# HEPG2 = test system: HEPG2
# Summary of the method: as §1
# OVCAR4 = test system: OVCAR4
# Summary of the method: as §1
Structure (SMILES),Euclidean distance (786-O),Euclidean distance (A549),Euclidean distance (DU145),Euclidean distance (FB),Euclidean distance (HEPG2),Euclidean distance (OVCAR4)
CCCCCCCCc1ccc(CCC(N)(CO)CO)cc1 [Fingolimod],5.32,4,5.79,2.18,5.29,4.16
[O-][n+]1cccc(-c2nc3c(Cl)cccc3cc2[C@@H](Nc2ncnc3cccnc23)C(F)(F)F)c1 [Seletalisib (UCB-5857)],1.2,0.825,1.4,1.69,1.73,2.03
O=C(O)CCNC(=O)c1ccc(/N=N/c2ccc(O)c(C(=O)O)c2)cc1 [Balsalazide disodium],0.73,0.808,0.796,0.76,0.576,0.971
CN1CCC(=C2c3ccccc3CCn3c(C=O)cnc32)CC1 [Alcaftadine],1.07,0.581,1.26,1.66,0.597,1.22
O=C(NC(NC(=S)Nc1ccc(F)c([N+](=O)[O-])c1)C(Cl)(Cl)Cl)C(c1ccccc1)c1ccccc1 (centres undefined),1.02,2.27,1.38,1.49,1.56,1.25
N#Cc1ccc(C(c2ccc(C#N)cc2)n2cncn2)cc1 [Letrozole],3.04,1.88,1.67,3.14,1.48,2.31
CO/N=C(\C(=O)N[C@@H]1C(=O)N2C(C(=O)OC(C)OC(C)=O)=C(COC(N)=O)CS[C@H]12)c1ccco1 (some centres undefined) [Cefuroxime axetil],0.923,0.763,0.929,1.28,1.28,1.41
CN1CCN(Cc2ccc(Nc3ncc(Cl)c(Nc4ccccc4S(=O)(=O)N(C)C)n3)cc2)CC1,3.04,3.57,3.22,2.93,2.81,3.88
CCN(CC)CCNC(=O)c1c(C)[nH]c(/C=C2\C(=O)Nc3ccc(F)cc32)c1C [Sunitinib],3.58,3.66,2.98,4.34,3.3,2.86
CN(C)CCCCC(=O)Nc1ccc(NC(=S)NC(=O)c2ccc(C(C)(C)C)cc2)cc1 [Tenovin-6],2.9,3.08,1.61,3.01,3.46,1.95
C[n+]1ccccc1/C=N/O [Pralidoxime chloride],1.41,0.85,1.53,1.2,0.755,1.08
O=C1NCCc2[nH]c(-c3ccncc3)cc21,3.08,0.97,1.24,3.06,2.81,3.15
CN(C)CCCN1c2ccccc2Sc2ccccc21 [Promazine hydrochloride],1.46,0.965,2.09,1.9,2.01,1.58
CCCOc1ccc(S(=O)(=O)NCCC2CCCN2C)cc1-c1nc2c(CCC)nn(C)c2c(=O)[nH]1 (centres undefined) [Udenafil],1.13,1.12,1.49,1.77,1.61,1.41
O=[N+]([O-])c1ccc2c(c1)S(=O)(=O)C=C2 [Stattic],5.16,2.51,2.61,3.89,1.16,4.56
CC(C(=O)O)c1ccc(C(=O)c2cccs2)cc1 (centres undefined) [Suprofen],1.32,0.825,0.656,0.981,2.04,1.01
NCCc1c[nH]cn1 [Histamine Phosphate],1.2,0.956,1.77,1.25,1.23,1.04
Cc1cnc(-c2cc(N3CCN(C(=O)CCS(C)(=O)=O)CC3)ncc2Cl)c(C)c1,0.761,1.09,1.04,1.23,0.662,1.03
CCOCC(O)COc1ccc(NC(=O)CC[S+](C)C)cc1 (centres undefined) [Suplatast Tosylate],1.48,1.01,1.47,1.14,0.648,1.13
C=CCNC(N)=S [Allylthiourea],1.12,0.909,0.907,0.873,0.823,1.54
C=C1CC[C@@H]2[C@](C)(CO)[C@H](O)CC[C@@]2(C)[C@H]1C/C=C1\C=COC1=O [Dehydroandrographolide],1,0.867,0.554,0.87,0.517,1.29
Cc1cc2c(F)c(Oc3ncnn4cc(OC[C@@H](C)OC(=O)[C@H](C)N)c(C)c34)ccc2[nH]1,2.11,1.25,1.14,1.57,0.818,1.35
CC/C=C(\C(=O)N[C@@H]1C(=O)N2C(C(=O)OCOC(=O)C(C)(C)C)=C(COC(N)=O)CS[C@H]12)c1csc(N)n1 [Cefcapene Pivoxil Hydrochloride],1.24,0.833,2.69,0.746,0.54,0.898
COC(=O)N[C@H](C(=O)N[C@@H](Cc1ccccc1)[C@@H](O)CN(Cc1ccc(-c2ccccn2)cc1)NC(=O)[C@@H](NC(=O)OC)C(C)(C)C)C(C)(C)C [Atazanavir Sulfate],1.01,0.58,0.637,0.614,0.837,1.55
CC(=O)Nc1ccc(OC(=O)c2ccccc2OC(C)=O)cc1 [Benorylate],1.08,1.08,1.31,1.41,0.561,1.13

Structure (SMILES),Euclidean distance (786-O),Euclidean distance (A549),Euclidean distance (DU145),Euclidean distance (FB),Euclidean distance (HEPG2),Euclidean distance (OVCAR4)
C[C@]1(Cn2ccnn2)[C@H](C(=O)O)N2C(=O)C[C@H]2S1(=O)=O [Tazobactam],0.708,0.639,0.78,0.984,0.41,0.673
CCC(C)(C)c1ccc(CC(C)CN2C[C@@H](C)O[C@@H](C)C2)cc1 (some centres undefined) [Amorolfine HCl],0.719,0.701,0.552,1.61,0.635,0.693
CC(=O)NS(=O)(=O)c1ccc(N)cc1 [Sulfacetamide Sodium],1.12,0.648,1.22,0.694,0.673,1.05
Oc1cc(O)c(Cl)cn1 [Gimeracil],0.868,1.07,1.6,1.25,2.06,1.53
CC[C@]1(O)C[C@@H]2CN(CCc3c([nH]c4ccccc34)[C@@](C(=O)OC)(c3cc4c(cc3OC)N(C)[C@H]3[C@@](O)(C(=O)OC)[C@H](OC(C)=O)[C@]5(CC)C=CCN6CC[C@]43[C@@H]65)C2)C1 [Vinblastine sulfate],3.25,3.68,4.31,3.49,3.33,3
O=C1c2cccc3c2[C@H](CCC3)CN1[C@@H]1CN2CCC1CC2 [Palonosetron HCl],1.56,0.602,0.971,0.972,1.29,1.22
CCCC(C)NC(=O)c1ccc(Cl)c(Cl)c1 (centres undefined),0.75,0.663,0.911,1.24,0.75,0.568
CCCCNC(=O)NS(=O)(=O)c1ccc(C)cc1 [Tolbutamide],1.41,0.625,0.836,0.823,0.337,0.856
Cc1ccc(C(=O)c2ccc(CC(=O)O)n2C)cc1 [Tolmetin],1.07,0.65,0.844,1.14,0.964,0.922
C[C@@H](N)[C@H]1CC[C@H](C(=O)Nc2ccncc2)CC1,3.12,3.33,3.45,2.59,1.02,3.15
NC[C@H](O)c1ccc(O)c(O)c1 [Noradrenaline bitartrate monohydrate],1.19,0.515,0.963,1.17,0.697,0.846
CC(=O)O[C@H]1Cc2ccccc2N(C(N)=O)c2ccccc21 [Eslicarbazepine Acetate],0.621,0.976,0.966,1.39,1.17,1.64
c1cn2cc(-c3ccc4cn[nH]c4c3)nc(Nc3ccc(N4CCOCC4)cc3)c2n1 [Entospletinib (GS-9973)],2.51,2.15,2.1,0.923,0.994,1.42
CCCCC[C@H](O)/C=C/[C@H]1[C@H](O)CC(=O)[C@@H]1CCCCCCC(=O)O [Alprostadil],1.36,0.929,0.936,1.16,0.927,1.2
CC1(C)CC[C@]2(NC(=O)C(C)(F)F)CC[C@]3(C)[C@H](C(=O)C=C4[C@@]5(C)C=C(C#N)C(=O)C(C)(C)[C@@H]5CC[C@]43C)[C@@H]2C1 [Omaveloxolone (RTA-408)],6.36,4.96,6.92,7.18,5.59,6.32
NC[C@H]1O[C@H](O[C@H]2[C@H](O[C@@H]3O[C@H](CO)[C@@H](O)[C@H]3O)[C@@H](O)[C@H](N)C[C@@H]2N)[C@H](N)[C@@H](O)[C@@H]1O [Ribostamycin Sulfate],1.45,1.17,1.23,0.806,0.615,1.22
O=C(NCC(O)CO)c1c(I)c(C(=O)NCC(O)CO)c(I)c(N(CCO)C(=O)CO)c1I (centres undefined) [Ioversol],0.684,0.636,0.983,0.679,0.876,1.14
CCCCCCCCCC(=O)OC1(c2ccc(Cl)cc2)CCN(CCCC(=O)c2ccc(F)cc2)CC1 [Haloperidol Decanoate],0.828,1.13,1.01,0.816,0.961,1.26
COCCNCc1ccc(-c2cc3nccc(Oc4ccc(NC(=O)C5(C(=O)Nc6ccc(F)cc6)CC5)cc4F)c3s2)nc1 [Sitravatinib (MGCD516)],5.08,4.94,5.04,5.24,4.74,4.64
C=C1CC[C@H]2C(=C)CC[C@H]3C(=C)C(=O)O[C@@H]3[C@@H]12 [Dehydrocostus Lactone],6.1,3.77,7.43,3.32,3.68,2.97
Nc1nc2n[nH]nc2c(=O)[nH]1 [Azaguanine-8],1.55,0.834,0.699,1.27,1.17,0.737
CNCc1ccc(C)c(NC(=O)c2ccc(Nc3nc(-c4ccccc4)c4ccccc4n3)cc2)c1,5.12,4.68,3.37,4.9,5.84,4.54
O=C(NNc1ccccc1)c1ccncc1,2.02,1.17,0.814,1.28,1.46,1.39
Cc1cc(=O)n(-c2ccccc2)n1C [Antipyrine],1.52,0.45,1.03,1.42,0.888,0.707
